For this assay, the target named is T1, Methionyl-tRNA synthetase, putative (Leishmania donovani (strain BPK282A1)) (UniProt E9BF75).
T1 sequence (whole entry): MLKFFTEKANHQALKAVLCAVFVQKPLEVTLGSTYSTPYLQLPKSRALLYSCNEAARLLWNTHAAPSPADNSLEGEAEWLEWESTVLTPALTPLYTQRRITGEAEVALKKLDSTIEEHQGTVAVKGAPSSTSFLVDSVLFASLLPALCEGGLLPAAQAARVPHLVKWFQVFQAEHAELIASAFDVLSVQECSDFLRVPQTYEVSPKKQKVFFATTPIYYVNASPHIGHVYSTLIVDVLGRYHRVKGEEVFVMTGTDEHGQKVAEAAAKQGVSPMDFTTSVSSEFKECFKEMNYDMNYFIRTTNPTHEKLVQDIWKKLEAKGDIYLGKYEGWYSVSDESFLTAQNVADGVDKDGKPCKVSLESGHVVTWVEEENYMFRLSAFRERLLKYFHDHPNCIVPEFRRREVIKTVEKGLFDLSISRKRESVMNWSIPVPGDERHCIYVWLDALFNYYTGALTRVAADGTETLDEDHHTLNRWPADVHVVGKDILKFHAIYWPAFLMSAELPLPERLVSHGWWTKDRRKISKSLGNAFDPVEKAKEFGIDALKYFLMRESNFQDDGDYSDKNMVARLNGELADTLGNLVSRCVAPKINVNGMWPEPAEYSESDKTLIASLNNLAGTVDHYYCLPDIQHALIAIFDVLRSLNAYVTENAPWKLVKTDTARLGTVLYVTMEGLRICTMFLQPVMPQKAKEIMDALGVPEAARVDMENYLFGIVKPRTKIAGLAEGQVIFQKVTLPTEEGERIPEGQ
The assay can be described thus: Leishmania donovani Methionine tRNA synthetase (LdMetRS):v7. Dose response assay. Details: conc 80 nM, time 150 minutes. The format is functional.

We go through 18 molecules from ChEMBL document CHEMBL3988442, “University of Dundee, Small-Polar-MMV Screening Library” (2021).

As for `Cn1ncc2c(NCC(C)(C)O)nc(Nc3ccc(F)c(F)c3)nc21`, the PXC50 reads like this: (BOTTOM 2.756167144, HILLSLOPE 0.998486082, MAX_EFFECT 82.64150943, TOP 95.06215472) 4.8; (BOTTOM -1.483509386, HILLSLOPE 0.96789371, MAX_EFFECT 77.86259542, TOP 87.31089032) 4.95; (BOTTOM -2.002010489, HILLSLOPE 0.709003451, MAX_EFFECT 80.70175439, TOP 108.677252) 4.69.
Regarding `Cn1ncc2c(NCCO)nc(Nc3cccc(O)c3)nc21`, the PXC50 (MAX_EFFECT 5.386416862) is less than 4, the PXC50 (MAX_EFFECT 6.072106262) is less than 4 and the PXC50 (MAX_EFFECT 8.167770419) is less than 4.
Regarding `OCCNc1nc(Nc2ccc(F)c(F)c2)ncc1F`, the PXC50 is, setting by setting: (BOTTOM 4.80997506, HILLSLOPE 1.016069871, MAX_EFFECT 75.05938242, TOP 103.871029) 4.37; (BOTTOM 6.495032966, HILLSLOPE 1.205723909, MAX_EFFECT 75.53648069, TOP 100.0) 4.33; (BOTTOM -1.721460895, HILLSLOPE 0.874564497, MAX_EFFECT 71.96261682, TOP 100.0) 4.5.
For the molecule `Cn1ncc2c(NCCO)nc(Nc3cccc(OC(F)(F)F)c3)nc21`, the PXC50 runs as follows: (MAX_EFFECT 13.77672209) less than 4; (MAX_EFFECT 18.02575107) less than 4; (MAX_EFFECT 24.6628131) less than 4.
Regarding `Cn1ncc2c(NCCO)nc(Cl)nc21`, the PXC50 was less than 4 (MAX_EFFECT 0.234192037), less than 4 (MAX_EFFECT 8.148148148) and less than 4 (MAX_EFFECT -0.662251656).
For the molecule `Cn1ncc2c(NCCN3CCOCC3)nc(Nc3ccc(F)c(F)c3)nc21`, the PXC50 was found to be 4.86 (BOTTOM 0.0547, HILLSLOPE 0.927770989, MAX_EFFECT 85.76850095, TOP 98.88350894); 4.91 (BOTTOM -0.988495369, HILLSLOPE 1.035285925, MAX_EFFECT 73.01886792, TOP 82.1779252); 4.76 (BOTTOM -7.338677117, HILLSLOPE 0.775594481, MAX_EFFECT 82.64840183, TOP 100.0).
On to `Cc1cnc(Nc2ccc(F)c(F)c2)nc1NCCO`, for which the PXC50 was determined as 5.03 (BOTTOM 3.101896626, HILLSLOPE 0.807877595, MAX_EFFECT 79.29515419, TOP 94.15227944); 5.22 (BOTTOM 5.769615282, HILLSLOPE 1.014209397, MAX_EFFECT 83.3655706, TOP 87.41572948); 5 (BOTTOM -1.22519456, HILLSLOPE 0.709920628, MAX_EFFECT 85.74380165, TOP 105.2657083).
For the molecule `Cn1ncc2c(NC(CO)CO)nc(Nc3ccc(F)c(F)c3)nc21`, the PXC50 was 4.94 (BOTTOM 0.0, HILLSLOPE 0.771628136, MAX_EFFECT 78.30188679, TOP 92.57465731); 4.98 (BOTTOM 5.639474755, HILLSLOPE 1.325747432, MAX_EFFECT 80.3652968, TOP 81.67018871); 4.98 (BOTTOM 7.610636653, HILLSLOPE 1.121965033, MAX_EFFECT 79.69639469, TOP 86.15604804).
Molecule `NS(=O)(=O)c1cc(C(=O)O)cnc1Nc1cccc(C(F)(F)F)c1` returned a PXC50 (MAX_EFFECT 5.660377358) of less than 4, a PXC50 (MAX_EFFECT 10.0877193) of less than 4 and a PXC50 (MAX_EFFECT 16.28498728) of less than 4.
Consider `Cn1ncc2c(NCCO)nc(Nc3cccc(S(N)(=O)=O)c3)nc21`, for which the PXC50 is less than 4 (MAX_EFFECT 2.127659574), less than 4 (MAX_EFFECT 6.392694064) and less than 4 (MAX_EFFECT 11.50943396).
As to `Cc1cnn(CC2CCCN2Cc2nc(C)c3ccccc3n2)c1` (centres undefined), the PXC50 runs as follows: (BOTTOM 4.743177934, HILLSLOPE 1.089829687, MAX_EFFECT 75.04332756, TOP 100.0) 4.32; (BOTTOM 12.95021696, HILLSLOPE 2.00591159, MAX_EFFECT 86.80555556, TOP 100.0) 4.37; (BOTTOM -2.883731045, HILLSLOPE 1.436435191, MAX_EFFECT 78.52348993, TOP 84.80947153) 4.63.
Molecule `Cn1ncc2c(NCCc3nnn[nH]3)nc(Nc3ccc(F)c(F)c3)nc21` yielded a PXC50 (BOTTOM 6.583334695, HILLSLOPE 0.991501174, MAX_EFFECT 88.67924528, TOP 94.6320251) of 5.11; a PXC50 (BOTTOM -5.664940327, HILLSLOPE 0.831663104, MAX_EFFECT 86.00508906, TOP 96.34066377) of 5.16; a PXC50 (BOTTOM -7.167085921, HILLSLOPE 0.718342131, MAX_EFFECT 85.0877193, TOP 100.1570552) of 5.14.
`OCCCNc1nccc(Nc2cccc(C(F)(F)F)c2)n1`: the PXC50 is less than 4 (MAX_EFFECT 6.834532374), less than 4 (MAX_EFFECT 6.86695279) and less than 4 (MAX_EFFECT 9.976247031).
With `Cn1ncc2c(N3CCCCC3)nc(Nc3ccc(F)c(F)c3)nc21`, the PXC50 was 5.24 (BOTTOM 9.784183065, HILLSLOPE 1.295074552, MAX_EFFECT 52.03094778, TOP 54.78178501); less than 4 (MAX_EFFECT 30.83700441); less than 4 (MAX_EFFECT 34.09090909).
In the case of `Cn1ncc2c(NCC3CCCO3)nc(Nc3ccc(F)c(F)c3)nc21` (centres undefined), the PXC50 came to 4.96 (BOTTOM 1.649824941, HILLSLOPE 0.742759749, MAX_EFFECT 82.45614035, TOP 99.7468185); 4.99 (BOTTOM 4.130822452, HILLSLOPE 0.904236715, MAX_EFFECT 86.03773585, TOP 94.6325805); 4.93 (BOTTOM 7.824180632, HILLSLOPE 1.170320257, MAX_EFFECT 82.95165394, TOP 90.00397209).
Take `O=S(=O)(NCCSc1nccn1C1CC1)c1ccccc1`: the PXC50 was less than 4 (MAX_EFFECT 2.721088435), less than 4 (MAX_EFFECT 2.898550725) and less than 4 (MAX_EFFECT 8.23117338).
Turning to `CNS(=O)(=O)CCNc1nc(NCCO)c2cnn(C)c2n1`, the PXC50 by setting is: (MAX_EFFECT 5.780346821) less than 4; (MAX_EFFECT 6.392694064) less than 4; (MAX_EFFECT 15.28301887) less than 4.
As to `Cn1ncc2c(NC3CCOCC3)nc(Nc3ccc(F)c(F)c3)nc21`, the PXC50 was 4.65 (BOTTOM 5.374646893, HILLSLOPE 1.78968519, MAX_EFFECT 52.27272727, TOP 55.59803221); 5.4 (BOTTOM 9.100238565, HILLSLOPE 1.237667708, MAX_EFFECT 69.82591876, TOP 73.93326352); less than 4 (MAX_EFFECT 40.52863436).
